From PubChem BioAssay AID2263 (National Center for Advancing Translational Sciences (NCATS), 2010)
Some of the results follow. Results filed as inconclusive are left out. Activity calls are given as the source filed them. Calls follow the shape of the dose curve; as a rule, active = well fitted inhibition curve with a large enough effect; inconclusive = small, poorly fitted or top-dose-only effect, or effect the other way; inactive = flat fitted curve, though single readings scatter.

These compounds were tested against Pyruvate kinase PKM (Homo sapiens) (UniProt P14618) (assay: Confirmation Concentration-Response Assay for Inhibitors of Human Muscle isoform 2 Pyruvate Kinase). Details: purified hPK-M2, Kinase-Glo ATP luminescence, 1 h; series mostly up to 57.5 µM.
Pyruvate kinase PKM (Homo sapiens), sequence (P14618 whole entry, looked up, canonical isoform): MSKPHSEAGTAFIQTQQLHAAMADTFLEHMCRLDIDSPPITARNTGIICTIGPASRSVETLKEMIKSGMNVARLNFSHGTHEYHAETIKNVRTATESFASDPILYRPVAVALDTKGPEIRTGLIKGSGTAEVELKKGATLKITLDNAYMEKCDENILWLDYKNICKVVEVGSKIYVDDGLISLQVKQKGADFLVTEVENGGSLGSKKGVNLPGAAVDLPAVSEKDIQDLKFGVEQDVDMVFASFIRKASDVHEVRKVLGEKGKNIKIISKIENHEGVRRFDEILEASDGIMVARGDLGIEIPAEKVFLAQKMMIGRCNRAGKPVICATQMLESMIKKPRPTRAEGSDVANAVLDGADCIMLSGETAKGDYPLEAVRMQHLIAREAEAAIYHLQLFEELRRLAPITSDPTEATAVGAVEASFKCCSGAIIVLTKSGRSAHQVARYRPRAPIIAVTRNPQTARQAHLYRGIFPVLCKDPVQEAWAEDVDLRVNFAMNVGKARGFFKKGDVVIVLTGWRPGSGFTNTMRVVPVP
From the text: NIH Chemical Genomics Center [NCGC] Matthew G. Vander Heiden, M.D., Ph.D. [Harvard Medical School, 77 Avenue Louis Pasteur, Boston, MA 02115] MLPCN Grant: 1 R03 MH085679-01 NCGC Assay Overview: Human pyruvate kinase muscle 2 (hPK-M2) enzyme was supplied as a highly purified (>95% pure) preparation from Harvard Medical School and assayed for its ability to generate ATP from ADP using phosphoenolpyruvate (PEP) as a substrate. ATP generation was detected in a coupled reaction by luciferase-mediated luminescence, an ATP-dependent process. Pyruvate kinase substrates, PEP and ADP, were present in the assay at Km and approximately 10-fold below Km respectively. The enzyme was assayed at an intermediate level of activity to screen for both inhibitors and activators.
NCGC Assay Protocol Summary: Three uL of substrate mix (at r.t.) in assay buffer (50 mM Imidazole pH7.2, 50 mM KCl, 7 mM MgCl2, 0.01% Tween 20, 0.05% BSA) was dispensed into white solid bottom 1,536 well microtiter plates so that the final concentrations of substrates in the assay were 0.1 mM ADP and 0.5 mM PEP. 23 nL of compound were delivered by a pin tool and 1 uL of enzyme mix in assay buffer (4 degree Celsius) was added. […] Two uL of detection mix (Kinase-Glo, Promega; at 4 degree Celsius protected from light) was added and luminescence read by a ViewLux (Perkin Elmer) at 5 second exposure/plate. […]

Row | Compound | outcome
1 | Cc1ccc(-c2nc3ccccn3c2Nc2ccc(F)cc2)o1 | inactive
